Laboratory results as given in PubChem BioAssay AID1159580 (chemical genetic matrix, 2015).
Values joined by “and” are separate entries in the source; they are usually repeats but may differ in a detail not shown here. Equal values may be shown once. About 2,000 (36%) of roughly 5,500 compounds were called active. Not shown: some 18% with an inconclusive outcome. Cut-off read from the data, not from the text of the source: active = normalized growth mostly below about 0.91 (no sharp cut-off); inconclusive = no clear call, values can overlap the other calls; inactive = mostly above about 0.92. This is one part of the list.

Assay: chemical genetic growth profiling, strain panel (AID 1159580);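 note: tested at 20 µM; growth read once vehicle control cultures reached saturation at 30 °C; 1 = growth at the plate median or of vehicle wells; lower values mean less growth of the strain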
Conditions: S. cerevisiae deletion strains, growth OD

Measured: normalized growth

C[N+]1(C)C2CC(OC(=O)[C@@H](CO)c3ccccc3)CC1C1OC12 (some centres not stated)
inactive: locus YAL021C, strain ccr4, active compounds read low 0.987 | locus YAL026C, strain drs2, active compounds read low 0.999 | locus YAL030W, strain snc1, active compounds read low 0.968 | locus YBL061C, strain skt5, active compounds read low 0.98 | locus YBR009C, strain hhf1, active compounds read low 0.955 | locus YBR021W, strain FUR4, active compounds read low 1.04 | locus YBR023C, strain chs3, active compounds read low 0.958 | locus YBR171W, strain sec66, active compounds read low 0.951 | locus YBR229C, strain ROT2, active compounds read low 1.01 | locus YBR231C, strain swc5, active compounds read low 0.982 | locus YBR279W, strain paf1, active compounds read low 0.986 | locus YCL011C, strain gbp2, active compounds read low 0.923 | locus YCL016C, strain dcc1, active compounds read low 0.932 | locus YCL029C, strain bik1, active compounds read low 1 | locus YCL061C, strain MRC1, active compounds read low 0.977 | locus YCL069W, strain vba3, active compounds read low 0.974 | locus YCR088W, strain abp1, active compounds read low 0.989 | locus YDL005C, strain med2, active compounds read low 0.989 | locus YDL035C, strain GPR1, active compounds read low 1.02 | locus YDL040C, strain nat1, active compounds read low 0.994 | locus YDL074C, strain BRE1, active compounds read low 1.05 | locus YDL101C, strain DUN1, active compounds read low 1.01 | locus YDL185W, strain tfp1, active compounds read low 1.01 | locus YDL192W, strain arf1, active compounds read low 1.03 | locus YDR001C, strain nth1, active compounds read low 0.975 | locus YDR069C, strain doa4, active compounds read low 0.977 | locus YDR101C, strain arx1, active compounds read low 0.99 | locus YDR137W, strain rgp1, active compounds read low 0.924 | locus YDR159W, strain sac3, active compounds read low 1 | locus YDR162C, strain NBP2, active compounds read low 1.02 | locus YDR195W, strain ref2 1.01 | locus YDR297W, strain sur2, active compounds read low 0.976 | locus YDR318W, strain mcm21, active compounds read low 1.03 | locus YDR334W, strain swr1, active compounds read low 0.933 | locus YDR335W, strain msn5, active compounds read low 0.968 | locus YDR388W, active compounds read low 1.01 | locus YDR392W, strain spt3, active compounds read low 0.934 | locus YDR502C, strain sam2, active compounds read low 1.03 | locus YEL003W, strain gim4, active compounds read low 0.996 | locus YEL037C, strain rad23, active compounds read low 0.982 | locus YEL061C, strain CIN8 (second series), active compounds read low 0.98 | locus YEL061C, strain CIN8, active compounds read low 1.05 | locus YER015W, strain faa2, active compounds read low 0.986 | locus YER016W, strain bim1, active compounds read low 0.997 | locus YER110C, active compounds read low 1.02 | locus YER111C, strain swi4, active compounds read low 0.985 | locus YER155C, strain BEM2 (second series), active compounds read low 1.02 | locus YER155C, strain BEM2, active compounds read low 1.01 | locus YER167W, strain BCK2, active compounds read low 1.03 | locus YFR010W, strain ubp6, active compounds read low 0.978 | locus YGL078C, strain dbp3, active compounds read low 1.01 | locus YGL086W, strain mad1, active compounds read low 1 | locus YGL167C, strain pmr1, active compounds read low 0.964 | locus YGL173C, strain kem1, active compounds read low 0.969 | locus YGL227W, strain vid30, active compounds read low 0.978 | locus YGL240W, strain doc1, active compounds read low 1 | locus YGL248W, strain PDE1, active compounds read low 1.01 | locus YGL253W, strain hxk2, active compounds read low 0.97 | locus YGR135W, strain pre9, active compounds read low 1.06 | locus YGR229C, strain SMI1, active compounds read low 1.05 | locus YGR252W, strain gcn5, active compounds read low 1.05 | locus YHR013C, strain ard1, active compounds read low 0.957 | locus YHR027C, strain rpn1, active compounds read low 0.957 | locus YHR030C, strain SLT2, active compounds read low 1.02 and 1.03 | locus YHR079C, strain IRE1 (second series), active compounds read low 1.02 | locus YHR079C, strain IRE1, active compounds read low 1.03 | locus YHR094C, strain hxt1, active compounds read low 1.01 | locus YHR129C, strain ARP1, active compounds read low 1.01 | locus YHR142W, strain chs7, active compounds read low 0.916 | locus YHR200W, strain rpn10, active compounds read low 1.02 | locus YIL066C, strain RNR3, active compounds read low 1.01 | locus YIL073C, strain SPO22, active compounds read low 1.07 | locus YIL125W, strain kgd1, active compounds read low 1.01 | locus YIR030C, strain dcg1, active compounds read low 1.02 | locus YJL092W, strain hpr5, active compounds read low 0.969 | locus YJL095W, strain BCK1 (second series), active compounds read low 0.974 | locus YJL095W, strain BCK1, active compounds read low 1.02 and 1.01 | locus YJL115W, strain asf1, active compounds read low 0.958 | locus YJL129C, strain trk1, active compounds read low 0.976 | locus YJL134W, strain LCB3, active compounds read low 1 | locus YJL154C, strain vps35, active compounds read low 0.975 | locus YJL164C, strain tpk1, active compounds read low 1 | locus YJL166W, strain qcr8, active compounds read low 0.959 | locus YJL168C, strain set2, active compounds read low 1.01 | locus YJL187C, strain SWE1 (second series), active compounds read low 1.01 | locus YJL187C, strain SWE1, active compounds read low 0.976 | locus YJR043C, strain POL32, active compounds read low 1.02
